# Measured values as given in publication PMC8384837, “Expanding the binding specificity for RNA recognition by a PUF domain”.
# Tests used:
# Assay in all cases: yeast three-hybrid, YBZ-1, SC-Leu-His + 0.5 mM 3-AT, 4 days
# Details in all cases: tags: N-Gal4 AD-HA kept; label: inside an RPR1-promoter hybrid RNA with tandem MS2 sites; ssRNA
# [1] = target: PUM1 PUF domain R4-DYV (Homo sapiens, UniProt Q14671 828-1176, N971D;H972Y;Q975V)
# Procedure, shortened: (§1)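 The interaction score is the logarithmic change in variant frequency from input to selection. It uses log2, with a pseudocount of 1 for absent variants, and frequencies came from PCR-amplified, Illumina-sequenced repeat regions. The libraries were Pumilio-1 PUF domains randomized at the three base-contacting residues per repeat, co-expressed with matching RNA elements in strain YBZ-1 (LexA–MS2 coat fusion, HIS3 reporter). Plating lasted four days on SC-Leu (input) or SC-Leu-His + 0.5 mM 3-AT (selection).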
# [2] = target: PUM1 PUF domain R4-PFD (Homo sapiens, UniProt Q14671 828-1176, N971P;H972F;Q975D)
# Chain of PUM1 PUF domain R4-PFD (Q14671 828-1176 N971P/H972F/Q975D): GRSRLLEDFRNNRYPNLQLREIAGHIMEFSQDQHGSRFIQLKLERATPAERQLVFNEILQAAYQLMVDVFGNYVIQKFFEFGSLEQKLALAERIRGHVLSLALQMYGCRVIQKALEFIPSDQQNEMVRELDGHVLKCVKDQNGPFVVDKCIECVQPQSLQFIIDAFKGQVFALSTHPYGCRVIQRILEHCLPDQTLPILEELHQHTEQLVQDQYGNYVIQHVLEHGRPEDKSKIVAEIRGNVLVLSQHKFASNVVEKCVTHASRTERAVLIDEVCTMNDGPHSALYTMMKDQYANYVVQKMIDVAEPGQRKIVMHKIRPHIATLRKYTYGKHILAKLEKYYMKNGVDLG
# Procedure, shortened: as §1
# [3] = target: PUM1 PUF domain R4-AMV (Homo sapiens, UniProt Q14671 828-1176, N971A;H972M;Q975V)
# Chain of PUM1 PUF domain R4-AMV (Q14671 828-1176 N971A/H972M/Q975V): as the sequence (Q14671 828-1176 N971P/H972F/Q975D) above, with P144A, F145M, D148V counted along it
# Procedure, shortened: as §1
# [4] = target: PUM1 PUF domain R5-RFA (Homo sapiens, UniProt Q14671 828-1176, C1007R;R1008F;Q1011A)
# Chain of PUM1 PUF domain R5-RFA (Q14671 828-1176 C1007R/R1008F/Q1011A): as the sequence (Q14671 828-1176 N971P/H972F/Q975D) above, with P144N, F145H, D148Q, C180R, R181F, Q184A counted along it
# Procedure, shortened: as §1
# [5] = target: PUM1 PUF domain R5-RFG (Homo sapiens, UniProt Q14671 828-1176, C1007R;R1008F;Q1011G)
# Chain of PUM1 PUF domain R5-RFG (Q14671 828-1176 C1007R/R1008F/Q1011G): as the sequence (Q14671 828-1176 N971P/H972F/Q975D) above, with P144N, F145H, D148Q, C180R, R181F, Q184G counted along it
# Procedure, shortened: as §1
# [6] = target: PUM1 PUF domain R5-HRM (Homo sapiens, UniProt Q14671 828-1176, C1007H;Q1011M)
# Chain of PUM1 PUF domain R5-HRM (Q14671 828-1176 C1007H/Q1011M): as the sequence (Q14671 828-1176 N971P/H972F/Q975D) above, with P144N, F145H, D148Q, C180H, Q184M counted along it
# Procedure, shortened: as §1
# [7] = target: PUM1 PUF domain R3-RTR (Homo sapiens, UniProt Q14671 828-1176, C935R;R936T;Q939R)
# Chain of PUM1 PUF domain R3-RTR (Q14671 828-1176 C935R/R936T/Q939R): as the sequence (Q14671 828-1176 N971P/H972F/Q975D) above, with C108R, R109T, Q112R, P144N, F145H, D148Q counted along it
# Procedure, shortened: as §1
# [8] = target: PUM1 PUF domain R2-LWY (Homo sapiens, UniProt Q14671 828-1176, N899L;Y900W;Q903Y)
# Chain of PUM1 PUF domain R2-LWY (Q14671 828-1176 N899L/Y900W/Q903Y): as the sequence (Q14671 828-1176 N971P/H972F/Q975D) above, with N72L, Y73W, Q76Y, P144N, F145H, D148Q counted along it
# Procedure, shortened: as §1
# [9] = target: PUM1 PUF domain R3-KHV (Homo sapiens, UniProt Q14671 828-1176, C935K;R936H;Q939V)
# Chain of PUM1 PUF domain R3-KHV (Q14671 828-1176 C935K/R936H/Q939V): as the sequence (Q14671 828-1176 N971P/H972F/Q975D) above, with C108K, R109H, Q112V, P144N, F145H, D148Q counted along it
# Procedure, shortened: as §1
# [10] = target: PUM1 PUF domain R3-ARG (Homo sapiens, UniProt Q14671 828-1176, C935A;Q939G)
# Chain of PUM1 PUF domain R3-ARG (Q14671 828-1176 C935A/Q939G): as the sequence (Q14671 828-1176 N971P/H972F/Q975D) above, with C108A, Q112G, P144N, F145H, D148Q counted along it
# Procedure, shortened: as §1
# [11] = target: PUM1 PUF domain R8-MWR (Homo sapiens, UniProt Q14671 828-1176, N1122M;Y1123W;Q1126R)
# Chain of PUM1 PUF domain R8-MWR (Q14671 828-1176 N1122M/Y1123W/Q1126R): as the sequence (Q14671 828-1176 N971P/H972F/Q975D) above, with P144N, F145H, D148Q, N295M, Y296W, Q299R counted along it
# Procedure, shortened: as §1
# [12] = target: PUM1 PUF domain R5-QKN (Homo sapiens, UniProt Q14671 828-1176, C1007Q;R1008K;Q1011N)
# Chain of PUM1 PUF domain R5-QKN (Q14671 828-1176 C1007Q/R1008K/Q1011N): as the sequence (Q14671 828-1176 N971P/H972F/Q975D) above, with P144N, F145H, D148Q, C180Q, R181K, Q184N counted along it
# Procedure, shortened: as §1
# [13] = target: PUM1 PUF domain R5-KFT (Homo sapiens, UniProt Q14671 828-1176, C1007K;R1008F;Q1011T)
# Chain of PUM1 PUF domain R5-KFT (Q14671 828-1176 C1007K/R1008F/Q1011T): as the sequence (Q14671 828-1176 N971P/H972F/Q975D) above, with P144N, F145H, D148Q, C180K, R181F, Q184T counted along it
# Procedure, shortened: as §1
# [14] = target: PUM1 PUF domain R1-TVE (Homo sapiens, UniProt Q14671 828-1176, S863T;R864V;Q867E)
# Chain of PUM1 PUF domain R1-TVE (Q14671 828-1176 S863T/R864V/Q867E): as the sequence (Q14671 828-1176 N971P/H972F/Q975D) above, with S36T, R37V, Q40E, P144N, F145H, D148Q counted along it
# Procedure, shortened: as §1
# [15] = target: PUM1 PUF domain R8-KYC (Homo sapiens, UniProt Q14671 828-1176, N1122K;Q1126C)
# Chain of PUM1 PUF domain R8-KYC (Q14671 828-1176 N1122K/Q1126C): as the sequence (Q14671 828-1176 N971P/H972F/Q975D) above, with P144N, F145H, D148Q, N295K, Q299C counted along it
# Procedure, shortened: as §1
# [16] = target: PUM1 PUF domain R8-PWS (Homo sapiens, UniProt Q14671 828-1176, N1122P;Y1123W;Q1126S)
# Chain of PUM1 PUF domain R8-PWS (Q14671 828-1176 N1122P/Y1123W/Q1126S): as the sequence (Q14671 828-1176 N971P/H972F/Q975D) above, with P144N, F145H, D148Q, N295P, Y296W, Q299S counted along it
# Procedure, shortened: as §1
# [17] = target: PUM1 PUF domain R8-KYQ (Homo sapiens, UniProt Q14671 828-1176, N1122K)
# Chain of PUM1 PUF domain R8-KYQ (Q14671 828-1176 N1122K): as the sequence (Q14671 828-1176 N971P/H972F/Q975D) above, with P144N, F145H, D148Q, N295K counted along it
# Procedure, shortened: as §1
# [18] = target: PUM1 PUF domain R5-LYM (Homo sapiens, UniProt Q14671 828-1176, C1007L;R1008Y;Q1011M)
# Chain of PUM1 PUF domain R5-LYM (Q14671 828-1176 C1007L/R1008Y/Q1011M): as the sequence (Q14671 828-1176 N971P/H972F/Q975D) above, with P144N, F145H, D148Q, C180L, R181Y, Q184M counted along it
# Procedure, shortened: as §1
# [19] = target: PUM1 PUF domain R8-HWR (Homo sapiens, UniProt Q14671 828-1176, N1122H;Y1123W;Q1126R)
# Chain of PUM1 PUF domain R8-HWR (Q14671 828-1176 N1122H/Y1123W/Q1126R): as the sequence (Q14671 828-1176 N971P/H972F/Q975D) above, with P144N, F145H, D148Q, N295H, Y296W, Q299R counted along it
# Procedure, shortened: as §1
# [20] = target: PUM1 PUF domain R8-PYS (Homo sapiens, UniProt Q14671 828-1176, N1122P;Q1126S)
# Chain of PUM1 PUF domain R8-PYS (Q14671 828-1176 N1122P/Q1126S): as the sequence (Q14671 828-1176 N971P/H972F/Q975D) above, with P144N, F145H, D148Q, N295P, Q299S counted along it
# Procedure, shortened: as §1
# Chain of PUM1 PUF domain R4-DYV (Q14671 828-1176 N971D/H972Y/Q975V): as the sequence (Q14671 828-1176 N971P/H972F/Q975D) above, with P144D, F145Y, D148V counted along it
sequence,measurement,setting,value
GGCUAGAACUAGUGGAUCCCCCGGCGCCCGGCGGCUCGAGCCCGGGUAAGUGUAUAUAGUCUGCAUGCCGCCGGGCGCCAUGCCUGCAGGUCGACUCUAGAAAACAUG,binding signal,[1],6.86 log2 enrichment (interaction score)
same,binding signal,[2],5.34 log2 enrichment (interaction score)
same,binding signal,[3],1.51 log2 enrichment (interaction score)
GGCUAGAACUAGUGGAUCCCCCGGCGCCCGGCGGCUCGAGCCCGGGUAAGUGUUAAUAGUCUGCAUGCCGCCGGGCGCCAUGCCUGCAGGUCGACUCUAGAAAACAUG,binding signal,[4],4.55 log2 enrichment (interaction score)
same,binding signal,[5],5.49 log2 enrichment (interaction score)
same,binding signal,[6],4.33 log2 enrichment (interaction score)
GGCUAGAACUAGUGGAUCCCCCGGCGCCCGGCGGCUCGAGCCCGGGUAAGUGUAAGUAGUCUGCAUGCCGCCGGGCGCCAUGCCUGCAGGUCGACUCUAGAAAACAUG,binding signal,[7],1.03 log2 enrichment (interaction score)
GGCUAGAACUAGUGGAUCCCCCGGCGCCCGGCGGCUCGAGCCCGGGUAAGUGUAAAAAGUCUGCAUGCCGCCGGGCGCCAUGCCUGCAGGUCGACUCUAGAAAACAUG,binding signal,[8],8.01 log2 enrichment (interaction score)
GGCUAGAACUAGUGGAUCCCCCGGCGCCCGGCGGCUCGAGCCCGGGUAAGUGUAAUUAGUCUGCAUGCCGCCGGGCGCCAUGCCUGCAGGUCGACUCUAGAAAACAUG,binding signal,[9],2.96 log2 enrichment (interaction score)
same,binding signal,[10],0.5 log2 enrichment (interaction score)
same,binding signal,[7],4.46 log2 enrichment (interaction score)
GGCUAGAACUAGUGGAUCCCCCGGCGCCCGGCGGCUCGAGCCCGGGUAAGGGUAAAUAGUCUGCAUGCCGCCGGGCGCCAUGCCUGCAGGUCGACUCUAGAAAACAUG,binding signal,[11],2.37 log2 enrichment (interaction score)
GGCUAGAACUAGUGGAUCCCCCGGCGCCCGGCGGCUCGAGCCCGGGUAAGUGUCAAUAGUCUGCAUGCCGCCGGGCGCCAUGCCUGCAGGUCGACUCUAGAAAACAUG,binding signal,[12],2.32 log2 enrichment (interaction score)
same,binding signal,[4],5.36 log2 enrichment (interaction score)
same,binding signal,[5],5.07 log2 enrichment (interaction score)
same,binding signal,[6],1.79 log2 enrichment (interaction score)
same,binding signal,[13],5.09 log2 enrichment (interaction score)
GGCUAGAACUAGUGGAUCCCCCGGCGCCCGGCGGCUCGAGCCCGGGUAAGUGUAAAUGGUCUGCAUGCCGCCGGGCGCCAUGCCUGCAGGUCGACUCUAGAAAACAUG,binding signal,[14],2.57 log2 enrichment (interaction score)
GGCUAGAACUAGUGGAUCCCCCGGCGCCCGGCGGCUCGAGCCCGGGUAAGUGUACAUAGUCUGCAUGCCGCCGGGCGCCAUGCCUGCAGGUCGACUCUAGAAAACAUG,binding signal,[1],6.74 log2 enrichment (interaction score)
same,binding signal,[2],1.86 log2 enrichment (interaction score)
same,binding signal,[3],1.83 log2 enrichment (interaction score)
GGCUAGAACUAGUGGAUCCCCCGGCGCCCGGCGGCUCGAGCCCGGGUAAGUGUAAAUAGUCUGCAUGCCGCCGGGCGCCAUGCCUGCAGGUCGACUCUAGAAAACAUG,binding signal,[10],3.94 log2 enrichment (interaction score)
same,binding signal,[1],5.94 log2 enrichment (interaction score)
same,binding signal,[4],2.39 log2 enrichment (interaction score)
same,binding signal,[15],2.79 log2 enrichment (interaction score)
same,binding signal,[2],3.55 log2 enrichment (interaction score)
same,binding signal,[16],2.42 log2 enrichment (interaction score)
same,binding signal,[17],5.9 log2 enrichment (interaction score)
same,binding signal,[5],3.09 log2 enrichment (interaction score)
same,binding signal,[6],1.49 log2 enrichment (interaction score)
same,binding signal,[11],4.37 log2 enrichment (interaction score)
same,binding signal,[18],2.36 log2 enrichment (interaction score)
same,binding signal,[7],0.19 log2 enrichment (interaction score)
same,binding signal,[3],3.03 log2 enrichment (interaction score)
GGCUAGAACUAGUGGAUCCCCCGGCGCCCGGCGGCUCGAGCCCGGGUAAGUGUGAAUAGUCUGCAUGCCGCCGGGCGCCAUGCCUGCAGGUCGACUCUAGAAAACAUG,binding signal,[5],2.66 log2 enrichment (interaction score)
GGCUAGAACUAGUGGAUCCCCCGGCGCCCGGCGGCUCGAGCCCGGGUAAGCGUAAAUAGUCUGCAUGCCGCCGGGCGCCAUGCCUGCAGGUCGACUCUAGAAAACAUG,binding signal,[15],6.06 log2 enrichment (interaction score)
same,binding signal,[11],4.99 log2 enrichment (interaction score)
same,binding signal,[19],7.03 log2 enrichment (interaction score)
same,binding signal,[20],3.23 log2 enrichment (interaction score)
